Consider eight compounds from PubChem BioAssay (NCI).

Compounds without any hit were thinned out: in the full panel of roughly 83,000, 20% have a hit.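 Interpretation: 100, growth as untreated; towards 0, rising growth inhibition; 0, no net growth; 0 to -100, cell death. Compounds scoring below 10 were considered active.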 Values without a mark were called inactive. The source made the active and inactive calls.

Holding throughout (assay): NCI-60 one-dose screen, 48 h (100 = growth as untreated, 0 = no growth, -100 = all killed)
Conditions in all cases: 10 µM unless noted

Experiment [1] relates to RPMI-8226 leukemia.
In experiment [2] the test system is OVCAR-8 ovarian.
In experiment [3] the test system is OVCAR-5 ovarian.
Experiment [4] concerns OVCAR-4 ovarian.
The test system of experiment [5] is SK-OV-3 ovarian.
Experiment [6] relates to IGROV1 ovarian.
Experiment [7] concerns OVCAR-3 ovarian.
For experiment [8], the system named is HS 578T breast.
Experiment [9] has as its system NCI/ADR-RES ovarian.
The subject of experiment [10] is T-47D breast.
The test system of experiment [11] is MDA-MB-435 melanoma.
Experiment [12] deals with SW-620 colon.
The test system of experiment [13] is MCF7 breast.
The test system of experiment [14] is HCT-116 colon.
The subject of experiment [15] is HCC-2998 colon.
Experiment [16] deals with KM12 colon.
For experiment [17], the system named is MDA-MB-468 breast.
In experiment [18] the test system is SR leukemia.
Experiment [19] concerns BT-549 breast.

As for `N#Cc1c(NCc2ccccc2)n[nH]c1Nc1ccccc1`, the growth in experiment [1] was 37.3%; in experiment [2], 61.1%; in experiment [3], 84.4%; in experiment [4], 52.9%; in experiment [5], 68%; in experiment [6], 89.6%. For the same compound, the growth in experiment [7] was 66.8%; in experiment [8], 84.6%; in experiment [9] it was 59.9%; in [10] it was 17.2%; in [11] it was 56.6%; in experiment [12], 62.7%. For the same compound, the growth was 41.6% in [13]; 33.1% in experiment [14]; 99.7% in experiment [15]; 55.7% in experiment [16]; 59.8% in experiment [17].
Turning to `NS(=O)(=O)c1ccc(-n2cc(-c3cccc(NC(=O)c4cc(N5CCOCC5)cc(C(F)(F)F)c4)c3)nn2)cc1`, the growth was 98.8% in [1]; 5.31% (active) in [2]; 108% in experiment [3]; 48.3% in [4]; 31.2% in [5]; 72.9% in [6]. Also, the growth in [7] is 69%; in [8], 47.9%; in experiment [9], 98.5%; in experiment [10], 47%; in [11], 85.9%; in [12] it was 105%. Besides, the growth in [13] is 72.9%; in [14] it was 87.2%; in experiment [15], 88.1%; in experiment [16] it was 79%; in [17] it was 69.4%.
Regarding `O=C(/C=C/c1cccc(OCc2ccccc2)c1)c1nc2ccccc2[nH]1`, the growth in experiment [18] is -33.3% (active); in experiment [2], 58%; in [3], 105%; in experiment [4] it was 59.4%; in experiment [5] it was 87.8%; in [6] it was 60.3%. In addition, the growth in [7] is 38.3%; in [9] it was 64.5%; in experiment [10], 13.7%; in experiment [19], 8.5% (active); in experiment [11] it was 72%; in [13] it was 3.28% (active). For the same compound, the figures for the growth in experiment [15], in experiment [16] and in experiment [17] were -5.62% (active), 4.96% (active) and -40.1% (active), respectively.
Take `COc1cc2c(c(OC)c1OC)C(=O)CC(c1cccc(NC(=O)c3cc([N+](=O)[O-])ccc3Cl)c1)O2` (stereo not drawn): the growth in [1] was 30.3%; in [2], -11.6% (active); in experiment [3] it was 67.2%; in experiment [4], 57.2%; in experiment [5], 57.1%; in [6], 12.5%. Further, the growth in experiment [7] was 16%; in experiment [8] it was 15.1%; in experiment [9], 15%; in experiment [10] it was 23.6%; in [19] it was -11% (active); in experiment [11], 28.5%. The growth is -6.32% (active) in experiment [12]; 11.7% in experiment [13]; -66.1% (active) in [14]; 33% in experiment [15]; -54.7% (active) in [16]; -13.7% (active) in experiment [17].
`COc1ccc(-c2cc(C(=O)NCc3ccccc3)nn2-c2ccc(S(C)(=O)=O)cc2)cc1OC`: the growth in [18] was 82.3%; in [2], 100%; in experiment [3] it was 102%; in [4], 94.3%; in experiment [5], 105%; in experiment [6] it was 122%. Also, the growth is 115% in experiment [7]; 107% in experiment [9]; 91.1% in experiment [10]; 104% in [19]; 105% in experiment [11]; 95.2% in experiment [13]. The growth is 102% in experiment [14], 117% in [15], 102% in experiment [16] and 100% in experiment [17].
Regarding `COc1ccc(-c2nnc3ccc(N/N=C/c4ccc(O)cc4)nn23)cc1`, the growth in experiment [1] is 13.1%; in experiment [2] it was 45.4%; in experiment [3] it was 88.9%; in experiment [4], 47.9%; in experiment [5], 104%; in experiment [6], 39.3%. For the same compound, the growth in experiment [7] was 37.6%; in experiment [8], 46.8%; in [9], 26%; in [10], 45.4%; in experiment [11] it was 45.8%; in experiment [12] it was 67.1%. In addition, the growth in [13] is 13.2%; in experiment [14], 27.3%; in experiment [15], 14.9%; in experiment [16], 28.5%.
Take `COc1ccccc1/C=C/C(=O)c1ccc(OC)c(S(N)(=O)=O)c1`: the growth was 4.34% (active) in experiment [1]; -9.18% (active) in experiment [2]; 12.4% in experiment [3]; 42.9% in [4]; 47.5% in [5]; 38.9% in [6]. The growth in experiment [7] was 7.84% (active); in experiment [8], 60.4%; in experiment [9], 22.9%; in experiment [10], 17%; in experiment [11], 27.2%; in experiment [12], 20.5%. In addition, the growth is 8.25% (active) in experiment [13]; 5% (active) in experiment [14]; 29.5% in experiment [15]; 6.73% (active) in experiment [16]; 20.7% in experiment [17].
As for `C[C@H]1CN(C(=O)c2ccc3c(NNC(=O)c4ccncn4)nc4cc(F)c(F)cc4n23)CCN1`, the growth in experiment [1] was 23.6%; in experiment [2], 17.2%; in experiment [3], 50.4%; in experiment [4] it was 34.7%; in experiment [5] it was 43.7%; in experiment [6], 33%. Moreover, the growth is 58.2% in experiment [7]; 59.6% in experiment [8]; 3.96% (active) in experiment [9]; 21.3% in experiment [10]; 37.4% in experiment [11]; 38% in experiment [12]. Also, the growth was 17.4% in [13]; 21.7% in [14]; 61.7% in [15]; 37% in experiment [16]; 7.53% (active) in [17].
